A short description of test [1]: A CellTox Green Cytotoxicity Assay to monitor cytotoxicity in HEK293 cells - 32 hour (AID 1224881). Also: nearly all actives have a fitted effect of over 40% in size. The settings on record: CellTox Green fluorescence; series mostly up to 76.8 µM. A digest of the protocol:
(§1)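 Homogeneous no-lysis format: HEK293 cell suspension mixed with CellTox Green reagent, seeded, incubated 5 h at 37 C/5% CO2, then dosed by pintool with compound in DMSO.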

A short description of test [2]: A CellTox Green Cytotoxicity Assay to monitor cytotoxicity in HepG2 cells - 0 hour (AID 1224882). Also: nearly all actives have a fitted effect of over 35% in size. The conditions noted are these: CellTox Green fluorescence; series mostly up to 76.8 µM. A digest of the protocol:
(§2)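 Fluorescent DNA-binding dye, 600 HepG2 cells/well, 5 h preincubation then compound in DMSO; same plates read at 0–40 h, 37 C.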

The nature of test [3]: A CellTox Green Cytotoxicity Assay to monitor cytotoxicity in HepG2 cells - 32 hour (AID 1224883). Also: nearly all actives have a fitted effect of over 50% in size. The conditions noted are these: CellTox Green fluorescence; series mostly up to 76.8 µM. A digest of the protocol: as §2
Test [4] is described as follows: qHTS RealTime-Glo MT Cell Viability Assay in HepG2 cells - 16 hour (AID 1224885). Also: nearly all actives have a fitted effect of over 50% in size. The settings on record: RealTime-Glo luminescence; series mostly up to 76.8 µM. A digest of the protocol: (§3)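 HepG2 cells (600/well) were dispensed with RealTime-Glo reagents, incubated 5 h at 37 °C, then treated with compounds in DMSO for up to 40 h. Nonlytic NanoLuc luminescence reflecting viable cells was read at each stated time point.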

Test [5] can be described thus: qHTS RealTime-Glo MT Cell Viability Assay in HEK293 cells - 24 hour (AID 1224886). Also: top concentration of the series differs between compounds; nearly all actives have a fitted effect of over 50% in size. The conditions noted are these: RealTime-Glo luminescence; series mostly up to 76.8 µM. A digest of the protocol:
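HEK293 cells seeded with NanoLuc/prosubstrate reagent, rested 5 h at 37 C, then dosed and kept at 37 C up to 40 h. Nonlytic real-time luminescence from viable cells read at 0, 8, 16, 24, 32 and 40 h.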

Test [6] can be described thus: qHTS RealTime-Glo MT Cell Viability Assay in HEK293 cells - 8 hour (AID 1224887). Also: top concentration of the series differs between compounds; nearly all actives have a fitted effect of over 50% in size. The conditions noted are these: RealTime-Glo luminescence; series mostly up to 76.8 µM. A digest of the protocol: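 Measured as luminescence from the same continuously cultured HEK293 wells at successive time points (0, 8, 16, 24, 32, 40 h) after compound addition. Reagent present from seeding; dosing at 5 h; incubation 37 C.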
(In general: In qHTS, concentration-response curves come from the screen itself.)

Test [7] in a line: qHTS RealTime-Glo MT Cell Viability Assay in HepG2 cells - 0 hour (AID 1224889). Also: nearly all actives have a fitted effect of over 50% in size. The settings on record: RealTime-Glo luminescence; series mostly up to 76.8 µM. A digest of the protocol: as §3
The nature of test [8]: A CellTox Green Cytotoxicity Assay to monitor cytotoxicity in HepG2 cells - 8 hour (AID 1224890). Also: nearly all actives have a fitted effect of over 45% in size. The conditions noted are these: CellTox Green fluorescence; series mostly up to 76.8 µM. A digest of the protocol:
as §2

A short description of test [9]: qHTS assay to identify small molecule antagonists of the estrogen receptor alpha (ER-alpha) signaling pathway using the BG1 cell line in the presence of 0.1 nM 17-beta-estradiol - cell viability counter screen (AID 1259241). Also: nearly all actives have a fitted effect of over 40% in size. The conditions noted are these: VM7Luc4E2 (BG1) viability, CellTiter-Fluor protease, 22 h, 0.1 nM estradiol agonist added; series mostly up to 92.4 µM. A digest of the protocol:
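Estradiol-stimulated (0.1 nM) VM7Luc4E2 cells exposed to compounds 22 hr; viability measured by fluorescence of cleaved CellTiter-Fluor substrate after 30 min.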

Test [10] can be described thus: qHTS assay to identify small molecule antagonists of the androgen receptor (AR) signaling pathway using the MDA cell line in the presence of 0.5 nM R1881 - cell viability counter screen (AID 1259242). Also: nearly all actives have a fitted effect of over 45% in size. The settings on record: MDA-kb2 viability, CellTiter-Fluor protease fluorescence, 16 h; series mostly up to 92.4 µM. A digest of the protocol: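 Human breast carcinoma MDA-kb2 cells, cultured without CO2, receive compounds alongside 0.5 nM (final) R1881 agonist. After 16 hr at 37C, viability is taken as live-cell protease signal.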

Test [11] concerns the target Estrogen receptor (Homo sapiens) (UniProt P03372). Briefly: qHTS assay to identify small molecule antagonists of the estrogen receptor alpha (ER-alpha) signaling pathway using the BG1 cell line in the presence of 0.1 nM 17-beta-estradiol (AID 1259244). Also: nearly all actives have a fitted effect of over 50% in size. The settings on record: VM7Luc4E2 (BG1) ERE-luciferase, antagonist mode, 0.1 nM E2, 22 h; series mostly up to 92.4 µM. A digest of the protocol:
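Seeding of stripped-serum-adapted VM7Luc4E2 cells, 24 h attachment, compound transfer, then 0.1 nM final 17beta-estradiol; after 22 h incubation, ONE-Glo reagent and luminescence reading.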

A short description of test [12]: qHTS assay to identify small molecule HDAC inhibitors (AID 1259364). Also: potency is read from the fitted curve at half-maximal effect.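 Also: wild-type HCT-116 cells with endogenous class I/II HDAC activity; nearly all actives have a fitted effect of over 45% in size.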 The settings on record: HCT-116 HDAC-Glo I/II luminescence, 2 h; series mostly up to 92.4 µM. A digest of the protocol:
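After a 2 hr compound incubation (37C, 5% CO2), HCT-116 cells seeded at 1,500/well the day before received HDAC-Glo reagent; signal read as luminescence after 30 min at room temperature.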

A short description of test [13]: qHTS assay to identify small molecule HDAC inhibitors - cell viability counter screen (AID 1259365). Also: nearly all actives have a fitted effect of over 50% in size. The conditions noted are these: HCT-116 viability, CellTiter-Glo ATP luminescence, 2 h; series mostly up to 92.4 µM. A digest of the protocol: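 After overnight seeding at 1,500 cells per well, wild-type HCT-116 cultures took up compounds in DMSO for 2hr at 37 C. Viable cell content came from luminescence with CellTiter-Glo.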

Test [14] can be described thus: qHTS assay to identify small molecule agonists of the sonic hedgehog signaling (Shh) pathway - cell viability counter screen (AID 1259366). Also: nearly all actives have a fitted effect of over 50% in size. The conditions noted are these: NIH/3T3 Gli1-Luc viability, CellTiter-Fluor, 24 h; series mostly up to 92.4 µM. A digest of the protocol:
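Same-well cytotoxicity read. Gli1-Luc reporter 3T3 cells; compounds 24hr, 37C/5% CO2; CellTiter-Fluor fluorescence.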

A short description of test [15]: qHTS assay to identify small molecule antagonists of the sonic hedgehog signaling (Shh) pathway - cell viability counter screen (AID 1259367). Also: nearly all actives have a fitted effect of over 55% in size. The conditions noted are these: NIH/3T3 Gli1-Luc viability, CellTiter-Fluor, 24 h; series mostly up to 92.4 µM. A digest of the protocol:
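Fluorescence read-out (CellTiter-Fluor, 1 hr at 37C) taken after 23 hr compound treatment of 3T3 Gli1-Luc cells stimulated with conditioned medium. Cells were seeded at 2,000 per well and pre-incubated 4 hr.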

Test [16] is described as follows: qHTS assay to identify small molecule agonists of the sonic hedgehog signaling (Shh) pathway (AID 1259368; calls by dose curve;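 also: NIH/3T3-derived 3T3Gli1-Luc cells carrying a stable Gli1-driven firefly luciferase reporter; nearly all actives have a fitted effect of over 15% in size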). The settings on record: NIH/3T3 Gli1-Luc reporter, luciferase, 24 h, hits give high values; series mostly up to 92.4 µM. A digest of the protocol: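 Stable NIH/3T3 Gli1-Luc reporter clone; 24 hr cpd exposure after a 4 hr settling period; luminescence endpoint.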

The nature of test [17]: qHTS assay to identify small molecule phospholipidosis (PLD) inducers (AID 1259344; active = well fitted curve in the direction sought with a large enough effect; an effect the other way counts as inactive or inconclusive). The settings on record: HepG2 phospholipidosis, LipidTOX Red imaging, 24 h; series mostly up to 38.3 µM. A digest of the protocol:
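Read-out is LipidTOX Red fluorescence (ex 595/em 615) imaged in HepG2 cells after 24 h compound exposure at 37 C, with Hoechst nuclear counterstain (ex 352/em 461) allowing per-cell normalisation.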

Test [18] is described as follows: A CellTox Green Cytotoxicity Assay to monitor cytotoxicity in HEK293 cells - 16 hour (AID 1224888). Also: nearly all actives have a fitted effect of over 35% in size. The conditions noted are these: CellTox Green fluorescence; series mostly up to 76.8 µM. A digest of the protocol:
as §1

Test [19] concerns the target Androgen receptor (Homo sapiens) (UniProt P10275). Briefly: qHTS assay to identify small molecule antagonists of the androgen receptor (AR) signaling pathway using the MDA cell line in the presence of 0.5 nM R1881 (AID 1259243). Also: nearly all actives have a fitted effect of over 50% in size. The conditions noted are these: MDA-kb2 MMTV-luciferase, R1881 0.5 nM, 16 h; series mostly up to 92.4 µM. A digest of the protocol:
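Cells: MDA-kb2 (MMTV-luc). Stimulus: 0.5 nM R1881. Time: 16 hr, 37C, no CO2. Detection: ONE-Glo luminescence after 30 min at RT.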

Potency and outcome data for nine molecules are collected here from PubChem BioAssay (Tox21).

Results filed as inconclusive are left out. Calls of active or inactive are those of the source. Unless noted, calls follow the shape of the dose curve; as a rule, active = well fitted curve in the direction sought with a large enough effect in the repeat runs; inconclusive = weak or mixed curves; inactive = no such curve, though single readings can be large; an effect the other way counts as inactive or inconclusive.

Estrogen receptor (Homo sapiens), sequence (P03372 whole entry, looked up): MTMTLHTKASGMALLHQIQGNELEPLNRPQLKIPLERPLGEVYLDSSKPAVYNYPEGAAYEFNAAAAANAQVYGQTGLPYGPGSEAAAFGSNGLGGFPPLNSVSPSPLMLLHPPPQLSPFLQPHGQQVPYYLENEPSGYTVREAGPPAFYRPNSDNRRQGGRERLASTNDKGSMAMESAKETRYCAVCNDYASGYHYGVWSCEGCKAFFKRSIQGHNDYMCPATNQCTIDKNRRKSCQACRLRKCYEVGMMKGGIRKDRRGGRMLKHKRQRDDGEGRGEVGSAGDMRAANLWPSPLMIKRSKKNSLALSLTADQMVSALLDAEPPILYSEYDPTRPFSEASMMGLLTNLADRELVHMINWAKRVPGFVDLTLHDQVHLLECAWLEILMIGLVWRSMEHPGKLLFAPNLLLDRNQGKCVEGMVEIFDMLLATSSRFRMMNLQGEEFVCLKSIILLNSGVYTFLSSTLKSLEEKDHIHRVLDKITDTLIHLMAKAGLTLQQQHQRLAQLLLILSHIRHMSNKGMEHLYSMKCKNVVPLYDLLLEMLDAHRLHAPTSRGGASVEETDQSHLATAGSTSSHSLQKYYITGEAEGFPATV
Androgen receptor (Homo sapiens), sequence (P10275 whole entry, looked up): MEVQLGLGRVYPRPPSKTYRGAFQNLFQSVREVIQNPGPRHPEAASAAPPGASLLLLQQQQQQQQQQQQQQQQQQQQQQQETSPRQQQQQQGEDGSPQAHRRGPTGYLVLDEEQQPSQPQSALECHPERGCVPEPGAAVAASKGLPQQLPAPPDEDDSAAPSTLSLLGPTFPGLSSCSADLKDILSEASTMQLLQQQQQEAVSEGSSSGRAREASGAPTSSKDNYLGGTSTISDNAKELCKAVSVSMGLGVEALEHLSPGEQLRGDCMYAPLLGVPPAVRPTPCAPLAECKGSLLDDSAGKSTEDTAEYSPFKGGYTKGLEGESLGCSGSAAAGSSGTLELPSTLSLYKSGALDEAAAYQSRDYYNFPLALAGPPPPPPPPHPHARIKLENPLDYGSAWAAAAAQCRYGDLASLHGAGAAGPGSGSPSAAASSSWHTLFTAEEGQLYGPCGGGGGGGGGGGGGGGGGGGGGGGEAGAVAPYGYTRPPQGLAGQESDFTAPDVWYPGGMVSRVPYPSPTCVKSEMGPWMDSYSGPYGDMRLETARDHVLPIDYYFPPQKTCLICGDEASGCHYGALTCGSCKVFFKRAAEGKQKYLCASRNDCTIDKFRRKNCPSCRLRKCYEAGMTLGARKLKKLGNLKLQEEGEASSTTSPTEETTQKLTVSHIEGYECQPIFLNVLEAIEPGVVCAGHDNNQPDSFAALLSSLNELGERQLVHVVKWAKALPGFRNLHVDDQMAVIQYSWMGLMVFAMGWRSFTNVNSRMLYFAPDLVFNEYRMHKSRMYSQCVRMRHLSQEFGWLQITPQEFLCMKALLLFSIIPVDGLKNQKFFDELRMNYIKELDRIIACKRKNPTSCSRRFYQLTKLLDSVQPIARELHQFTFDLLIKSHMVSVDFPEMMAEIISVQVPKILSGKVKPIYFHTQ

For `Nc1ccc(Cl)c(N)c1`, the Potency result in test [1], in [3], in test [4], in test [5], in [6] and in test [7] was “inactive” throughout. Moreover, the Potency entry in test [9], in test [10], in test [11], in [12], in [14] and in [15] was “inactive” throughout. In addition, the outcome in test [2], in [8], in [13] and in [16] was inactive.

On to `C[C@]12CC[C@@H]3c4ccc(O)cc4CC[C@H]3[C@@H]1C[C@@H](O)[C@@H]2O`, for which the Potency entry in [1], in [3], in test [5], in [6], in test [7] and in [9] was “inactive” in each case. Further, the Potency entry in test [10], in test [12] and in test [15] was “inactive” throughout. The molecule was classed as inactive in test [2], in test [8], in [17], in [13] and in test [16].

`CC(=O)OCCOC(C)=O`: the Potency result in [1], in [3], in test [4], in test [6], in test [18] and in [7] was “inactive” throughout. The Potency result in test [9], in test [10], in test [11], in test [12], in test [14] and in [15] was “inactive” each time. In addition, the result in [2], in [8], in test [13] and in test [16] was inactive.

Regarding `NCCN1CCNCC1`, the Potency entry in test [1], in test [3], in test [6], in test [7], in [9] and in test [10] was “inactive” each time. Moreover, the Potency result in [11], in test [12], in [14] and in [15] was “inactive” in each case. Further, the result in [2], in test [8], in test [13] and in [16] was inactive.

For the molecule `CC(C)=CCl`, the Potency entry in [1], in test [3], in test [5], in test [6], in [18] and in test [7] was “inactive” throughout. Also, the Potency entry in [9], in test [10], in [11], in test [12] and in test [15] was “inactive” each time. Moreover, the call in test [2], in test [8], in test [13] and in [16] was inactive.

For `C=Cc1ccc(C)cc1`, the Potency entry in test [1], in [3], in test [4], in test [5], in [6] and in [7] was “inactive” in each case. In addition, the Potency result in test [9], in test [10], in test [12], in test [14] and in [15] was “inactive” in each case. The call in test [2], in test [8], in [13] and in test [16] was inactive.

Take `O=C1c2ccccc2CCc2ccccc21`: the Potency result in test [1], in [3], in test [4], in test [5], in test [6] and in [7] was “inactive” in each case. For the same molecule, the Potency entry in test [9], in [10] and in test [15] was “inactive” throughout. Further, the outcome in [2], in [8], in [13] and in [16] was inactive. Also, in test [12], the Potency is 27.9 µM (active).

Consider `COc1ccc(C)cc1N`, for which the Potency entry in test [1], in test [3], in test [4], in test [5], in test [6] and in test [7] was “inactive” each time. Besides, the Potency entry in [9], in test [10], in test [19], in test [11], in test [12] and in [15] was “inactive” in each case. In addition, the outcome in [2], in test [8], in test [13] and in test [16] was inactive.

Consider `COc1ccc(OC)cc1`, for which the Potency result in [1], in [3], in test [4], in [6], in test [18] and in [7] was “inactive” in each case. The Potency result in test [9], in test [10], in [11], in test [12], in [14] and in [15] was “inactive” in each case. For the same molecule, the molecule was called inactive in [2], in [8], in [13] and in test [16].
